Assay results as given in PubChem BioAssay (NCI).
About 83,000 compounds went through this panel and 20% of them were active in at least one assay; those are over-represented in the sample as a whole.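 The endpoint reported here, percent growth, reads 100 for growth as untreated, 0 for no net growth and -100 for all cells dead.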 Calls of active or inactive are those of the source. The calls were made as follows: active = growth percent below 10; inactive = the rest.

The compounds below were run on MDA-MB-435 melanoma (assay: NCI-60 one-dose screen, 48 h (100 = growth as untreated, 0 = no growth, -100 = all killed)). Details: 10 µM unless noted.

Structure (SMILES) | growth
O=C(OCC(O)(CO)C(=O)NC12CC3CC(CC(C3)C1)C2)c1ccc(Cl)cc1 (stereo not given) | 101% (inactive)
Cn1ccnc1C(=O)/C=C/c1ccc(CC(=O)Nc2cc(F)c(F)c(F)c2)cc1 | 19.2% (inactive)
Cc1ccc(Nc2cc(N)nc(N)n2)cc1 | 106% (inactive)
Cc1nc2ccccc2c(/C=C/c2ccc(Cl)cc2)c1C(=O)/C=C/c1ccccc1 | -53.2% (active)
NS(=O)(=O)Oc1cccc(-c2nc3sccn3c2-c2ccccc2)c1 | 3.29% (active)

Each compound was assayed on SW-620 colon in the same assay as above. Details: 10 µM unless noted.

Structure (SMILES) | growth
CNC(=O)c1cc(Oc2ccc3nc(NC(=O)Nc4ccc(F)cc4F)sc3c2)ccn1 | 99.9% (inactive)
CCOC(=O)c1c2c(n3ccc(NC(=O)CCN4CCCC4)cc13)C(=O)c1ncccc1C2=O | -82.9% (active)
CNC(=O)c1cc(Oc2ccc3nc(NC(=O)c4cc(C(F)(F)F)cc(C(F)(F)F)c4)sc3c2)ccn1 | 40.2% (inactive)
CC(=O)CC(=O)c1ccccc1.[Cu+2] | 103% (inactive)
O=c1c2cccc3c(N4CCOCC4)ccc(c32)c2nc3ccccc3n12 | 103% (inactive)
COc1ccc(-c2ccc(-c3ccc(C(=N)N)nc3)s2)cc1 | -65.7% (active)
CN1CCN(c2ccc(Nc3ncc4[nH]c(=O)n(Cc5ccccc5N)c4n3)cc2)CC1 | 95.3% (inactive)
NC(=N\N=C/c1ccc(Cl)cc1Cl)/C(N)=N\N=C/c1ccc(Cl)cc1Cl | 63.4% (inactive)
FC(F)(F)c1cccc(-c2nnn(Cc3cc(-c4cccc(Cl)c4)no3)n2)c1 | 106% (inactive)
O=C(c1ccc(F)cc1)C1CCN(CCn2c(=O)[nH]c3ccccc3c2=O)CC1 | 102% (inactive)
Cc1ccc(C2(C)NC(=O)N(CC(=O)Nc3cccc(C)c3)C2=O)cc1 (stereo not given) | 106% (inactive)
COc1ccc(C(=O)C2OC3=C(C(=O)CC(C)(C)C3)C2c2cccc(Oc3ccccc3)c2)cc1 (stereo not given) | 93.6% (inactive)
CC1(C)C2=C(C(=O)N1Cc1ccccc1)C(c1ccco1)N(C(=O)C1CCC1)CCN2 (stereo not given) | 103% (inactive)
COc1ccc(Nc2nccc(Nc3ccc4[nH]ncc4c3)n2)cc1 | 24.8% (inactive)
Cc1nn(-c2ccccc2)c(Oc2ccccc2)c1/C=N/NC(=O)Cn1c(=O)sc2ccccc21 | 72% (inactive)
CCN1C(=O)N(CC)C2C1NC(=S)N2/N=C/C=C/c1cccs1 (stereo not given) | 25.5% (inactive)
O=C(Nc1ncc(Cc2ccc(Cl)cc2)s1)c1ccc2c(c1)OCCO2 | 35.4% (inactive)
C#Cc1ccc(NC(=O)Cc2ccc(/C=C/C(=O)c3nccn3C)cc2)cc1 | 15.8% (inactive)
CN(C)CCOc1nc2c3cc([N+](=O)[O-])ccc3nn2c2ccccc12 | 20.4% (inactive)
CCN(CC)CCCC(Nc1c2ccc(Cl)cc2nc2ccc(OC)cc12)c1ccncc1 (stereo not given) | 61.9% (inactive)
COc1ccc2c(O)cc3c(c2c1)[C@H](CCl)CN3C(=O)c1cc2cc(NC(=O)CCN3CCOCC3)ccc2[se]1 | -41.4% (active)
Oc1ccc(Cc2ccc(O)c3ncccc23)c2cccnc12 | 16.7% (inactive)
CO[C@]12C=C/C(=C(/C(=O)OCc3cccnc3)C(=O)CCCCCCCC[C@]3(OC)C=C/C(=C(/C(=O)OCc4cccnc4)C(=O)CCCCCCCC1)O3)O2 | -33.3% (active)
CC(C)=CCC[C@](C)(O)C1CC[C@]2(C)[C@@H]1CC[C@@H]1[C@@]3(C)CC/C(=N\OCCC#N)C(C)(C)[C@@H]3CC[C@]12C (stereo not given in full) | 78.8% (inactive)
Cn1cc(-c2ccc3c(Nc4cccc(NC(=O)Nc5cccc(F)c5)c4)ncnc3c2)cn1 | 57.7% (inactive)
O=c1oc2ccccc2cc1-c1nn(-c2ccccc2)cc1/C=N/Nc1nc(-c2ccccc2)c(N=Nc2ccccc2)s1 | 43.4% (inactive)
C=C(CNCCO)[C@@H]1CC[C@]2(CO)CC[C@]3(C)[C@H](CC[C@@H]4[C@@]5(C)CCC(NCCO)C(C)(C)[C@@H]5CC[C@]43C)[C@@H]12 (stereo not given in full) | 73.8% (inactive)
COc1cccc(-c2cc(-c3ccc(Nc4nc(Nc5ccc(Cl)cc5)nc(Nc5ccc(Cl)cc5)n4)cc3)nc(N)c2C#N)c1 | -39.7% (active)
CC(C)C(=O)Nc1ncc(C(=O)NCCN(Cc2ccccc2)C(=O)c2ccc(S(=O)(=O)Nc3ccccc3)cc2)s1 | 107% (inactive)
CN1CCN(Cc2ccc(NC(=O)c3cncc(C#Cc4cnc(N)c5ccc(C#N)cc45)c3)cc2C(F)(F)F)CC1 | -41.3% (active)
